# Measured values as given in the supplement of paper PMC11417369.
# The full ranking holds about 25,000 sequences; the median of “ln(normalized median fluorescence intensity)” is about 7.1, and the highest 2% start at about 10. This excerpt belongs to a sample that is enriched for the highest values.
# Tested on: PfSIP2 AP2 domain 1 (GST-tagged)
# Experiment: gcPBM binding intensity (ln(normalized median fluorescence intensity)); higher = stronger DNA binding
# In short: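 An Agilent 4 × 180k array of primer-extended double-stranded 36-bp intergenic genomic probes, with negative controls, was incubated for 1 h with GST-tagged P. falciparum DNA-binding domains expressed in E. coli. Alexa488 anti-GST antibody detected bound protein, scanned at 488 nm. Binding intensity is the highest Masliner-normalised natural-log median intensity across replicate spots of either probe orientation.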
row,Sequence,gcPBM binding intensity (ln)
1,ATATTTTTCAAACATCGTACATTATGAGTTAAAATT [XGTACX_site584],7.02
2,ATATGTACGCAAGGTGCACACTGGTGCATTAAAAAA [CACACA_site1801],12.3
3,TATTTCAAAATATGGGTGCAGTTCTTCATGATATAT [GTGCAC_site9658],10.7
4,TTAAATACTAAAAAGTGTACACATACATAAAAAATT [XGTACX_site6261],7.32
5,GAAAGAATAAAATAAACATGCAAATAAAACATAAAA [TGCATGCA_site471],7.2
6,GTCAAATTTTTGTGCACACATATATAGTTATTATTA [CACACA_site2241],10
7,TTAAGTAGTACATACACACACATATACAAAAAGAAA [CACACA_site3972],7.3
8,TATTGTATCCTTAATGCATGCACCAAATAAAAAAAG [TGCATGCA_site541],11.1
9,AAATATTTGTGTGGTTGTACTATAATGATAAAAATA [XGTACX_site7703],7.27
10,AAAAAAAAAATTTTCGTGCACATAAGAAAATTTAAA [GTGCAC_site9788],9.36
11,TGCCCTTTGGTTATAACACACATGCACACGTAAATA [CACACA_site7750],7.71
12,TTTTTTTTTTTTTTGTGTACTAATATTATAAATTTT [XGTACX_site4405],7.01
13,TATATATTTTTATGTGTGCACTGTTTCATAAAAGAA,10.9
14,CATATATATTTGTTCACACACACACTAGAAAAAAAA [CACACA_site5380],7.29
15,ATTATAAATATCAGTGCACACATTTCTACGCAAAGT [CACACA_site4420],10.4
16,TTTGTTCTTTTTGAAGTGCACTGAAATATAACAAAA,10.7
17,TTTTAGCACTTATTATAAGATATCAAAAAGATGGGT [XGTACX_negctrl_site325],7.32
18,TTCTTCAATATATTCTTACACACTTAAAAAAAAAAA [CACACA_site228],7.5
19,CACCCTTTGTTTTAGAGTACATATGTATATACGTAA [XGTACX_site7964],7.53
20,TTTTATAAATACACACGTACGTGTGCATAACGTTTT [XGTACX_site3199],7.21
21,ACATATATATATTTATATATATATATATATATGTGA [CACACA_negctrl_site613],7.44
22,TTTTTTTTTTTTTTGGTGCGTTTATATATAAATATA,8.81
23,ATATATAACGTGCACACACACATTTACGTATGAATA [CACACA_site6948],10.4

row,Sequence,gcPBM binding intensity (ln)
1,ATATAAAAATACAGGTGTACATTTTTTCATATTTAT [XGTACX_site6959],7.18
2,AAAATCTAATATAATGCACACATAAAAAAAAATCAA [CACACA_site9211],7.52
3,ATAAACATATAAAAAGTGCATATTCATATATCTACT,8.7
4,TATTTGTTTGAATTTTTTTTTTTTTTTTTTTATGTG [CACACA_negctrl_site966],6.78
5,GTATATAATATTAGTGCACACACAAAAATGTACTAA [CACACA_site8112],10.9
6,AGTACAGACATAGACACACACACACCCATAAAAAAA [CACACA_site1515],7.24
7,AAACTCAACTTATATACACACAATCTTTTTTTTTTA [CACACA_site29],6.8
8,ATATATGTATTTAATACACACAAAACTTTCATTCCA [CACACA_site3531],6.9
9,AAAAAAAATGATAATATACACACTTATGGGAGAGCG [CACACA_site2516],6.97
10,AAAACATTGTTGAACTGTTTTATTTATAAATATAAG [XGTACX_negctrl_site393],7.02
11,AAAAAGGAAATAATAACACACATTAATAATTATAAA [CACACA_site3401],6.67
12,TATGTGCACCCATATACACACACAAATACAATGATA [CACACA_site8295],12.3
13,TGTACGTTTTATAACACACACACAAAAAAAAAAAAA [CACACA_site3875],7.09
14,ATATGAAAGGTGTACACACGCACACCCAAAAAAATA [CACACA_site2911],7.93
15,TTTTTTTATATTATACGCACTAATATATATATATAT [XGTACX_negctrl_site40],8.94
16,GCAAAGCACAAATATGCATGTAGATATAGAATAATG [TGCATGCA_site382],7.68
17,AAAACCTAAAAGTCTTAAATTTTAAATATACCTACA [GTGCAC_negctrl_site492],6.6
18,AAAAATAAAAGGTGTGCACACAAAAATATATATATA [CACACA_site8507],8.89
19,TTTATTTTTAACAGTGCACACATAACTTAATTATAT [CACACA_site8681],10.5
20,TGAATAAATATAAAAGGTACACATATAAATATATAT [XGTACX_site6349],7.11
21,ATGTTATATATGTATTGTACGTATTTTGTATATTAT [XGTACX_site6607],7.4
22,TAATATATTATAAACACATGCACATTAATAATAACT [TGCATGCA_site708],9.16
23,TATTTATTGTGACACTTTTATTATTTTATGATAAAA [CACACA_negctrl_site37],6.97

row,Sequence,gcPBM binding intensity (ln)
1,CTTTCATATGTTTTAACACACACGCATATATTATAG [CACACA_site7033],7.08
2,TAATATGAAAAGTGTACACACGCACAGACAAAAAAA [CACACA_site5594],7.33
3,ATCATATGTATGCATACACACAAAAAGTTATTTATA [CACACA_site6325],7.06
4,ACATATATATATATTACACACACACTAATAAAATAA [CACACA_site7920],7.24
5,TATAAAAGTGGACACACACACATATATATATATATA [CACACA_site4673],9.47
6,TTTATATAATTTTTTTGTACATATATATGAATACAT [XGTACX_site2316],7.11
7,TTATAAAAAATTTTAGTGCATATATGATTTATATAT [GTGCAC_site9831],8.21
8,AGTGTTTTTTATAAAGTGCAATATAAAAACAAAATG,8.59
9,TTATGGTGCAACATTATGCACACCGTTAAATAACTA [CACACA_site3846],11.9
10,AAAAAAAGAAAAATTGCACACACTTATAAAAATATA [CACACA_site4014],6.99
11,GCAGCAGCATTTTCAGTGCATTATTATATTGTTCAT [GTGCAC_site9926],7.98
12,TGTACGAGTCGTAGAGTGCAGTCTGGAGAAAAGTAC [GTGCAC_site9683],8.91
13,TACATAAACTTTATAACACACACTTATATATATATA [CACACA_site1106],9.34
14,ATATATTTGATAAGAGTGCACAAATACATACATACA [GTGCAC_site9704],10.6
15,TGTCTTGTAAATTATTGTACTATTTAAAGTATACAA [XGTACX_site7864],7.21
16,ATGGATTATACGTGCACACATATATACCAATAAATA [CACACA_site4524],10.5
17,ATGTATATAATATTATGTACATATATGAAATATTTT [XGTACX_site8168],7.02
18,TATATATATTAGTGTGCACACTTTTTATTTTTATCC [CACACA_site8506],8.6
19,GTTCATTCATTTTAATGTACAAATTTAACTTTTTCT [XGTACX_site680],6.91
20,AAAAAAAAAAAGAACACACACAGTGCACATTCGGTG [CACACA_site788],10.3
21,AGGTTTTCTTAAATAGTGCATTATAACAAAAATAAA,9.66
22,TACAAACACCCATATACACACAAAAAAAAAATAAAA [CACACA_site5421],7.05
23,AAATATTTATAAATTGCACACAAATAATAACATTAT [CACACA_site8737],7

row,Sequence,gcPBM binding intensity (ln)
1,TTATTTTTATTATAAATTATAAAATATAAATAAATA [GTGCAC_negctrl_site616],6.79
2,ATAAATAATAAAAAATGTACACATATAAATATAAAG [XGTACX_site727],7.11
3,TATTTGATAAATTATACACACACAATATATATAAAA [CACACA_site8625],6.94
4,TATATATATATATATGTGCACTGAAAGAATTATACA [GTGCAC_site9586],10.3
5,CATACATTATAAGATACATGCATATATCTGAACATA [TGCATGCA_site797],7.02
6,ATGAACATTTATAAATGTACTCACATATATATATTT [XGTACX_site6692],7.02
7,ATATAAAATCAACAAAAAAAAAAAATATATATATAT [XGTACX_negctrl_site251],9.03
8,TTTTTTTTTTTGTGGGTGCGTTTATAAAAACAGGAA,11.1
9,AAAAAAAAAAAAAGTGCACACTTTTAATATAAATAT [CACACA_site3314],10.8
10,ATATGTTTTGTTTACGTGCACTGCTTTGTTTATATA [GTGCAC_site9622],9.56
11,AAAAAAATTAATAATGTGCACTTTTTAGTATTTTTA [GTGCAC_site9744],10.3
12,ATAAAACGTACAATGGTGCATATAAATAATATATAT [GTGCAC_site9960],10.8
13,TAATAAGTACCTTTTGCATGTGGCACGCTTTTTTTT [TGCATGCA_site573],6.75
14,GGAAAATTATCAATAGCATGCAAAATGTGAATATTA [TGCATGCA_site901],6.83
15,ATATGTATATATATTTGTACGTAAAATGAAATCTAA [XGTACX_site213],7.45
16,GTATAATATTTTAATGCACACACACTAATAAAAAAA [CACACA_site8939],7.65
17,TATATTTGAAATATATGTACTTATAATACAGTTTAA [XGTACX_site8039],6.94
18,AGAATATCAAAATAAAGTACATTTATTATATATATG [XGTACX_site7100],7.15
19,TTTTTTTTTTTTCACGTGCACTATACATATAAGTAA,10.5
20,ATTAACTATCATAACACACACAGTAGACATATTTTT [CACACA_site1822],7.04
21,ACATTCAATCTACTGTGTACATATTAAACTTTGAAA [XGTACX_site2913],7.49
22,TACACATTATGTATCATACACACAAATAAATATATA [CACACA_site608],7.1
